# Data as given in the supplement of paper PMC7380943.
# Counter-ions that a name gives are not always drawn.
# Assays:
# [1] = tested on: CLZ3 (HCA2 human fibroblast dual HR-NHEJ reporter); experiment: NHEJ repair efficiency (GFP+ cells) relative to control (log10 fold); higher = more non-homologous end joining; conditions: 5 µM; doxycycline 0.5 ug/mL
# [2] = tested on: CLZ3 (HCA2 human fibroblast dual HR-NHEJ reporter); experiment: HR repair efficiency (tdTomato+ cells) relative to control (log10 fold); higher = more homologous recombination; conditions: 5 µM; doxycycline 0.5 ug/mL
# 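Wherever HR repair efficiency (tdTomato+ cells) relative to control is given: compound given one day before doxycycline, which switches on I-SceI endonuclease expression to create double-strand breaks within the integrated reporter.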
# 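Wherever NHEJ repair efficiency (GFP+ cells) relative to control is given: compound given one day ahead of doxycycline, which switches on I-SceI endonuclease to cut the chromosomally integrated reporter and create DSBs.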
SMILES,NHEJ repair efficiency (log10) [1],HR repair efficiency (log10) [2]
COc1ccc(C(=O)O)cc1 [Anisic Acid],0.0832,0.118
O=c1cc(-c2ccc(O)c(O)c2)oc2cc(O)c([C@@H]3O[C@H](CO)[C@@H](O)[C@H](O)[C@H]3O)c(O)c12 [Isoorientin],-0.0953,0.00986
O=C(/C=C/c1ccc(O)c(O)c1)O[C@@H](C(=O)O)[C@@H](O)C(=O)O [Caftaric Acid],-0.0695,-0.0835
COc1ccc(CCC(=O)c2c(O)cc(OC3OC(CO)C(O)C(O)C3OC3OC(C)C(O)C(O)C3O)cc2O)cc1O (configuration not stated) [Neosperidin Dihydrochalcone],-0.0639,0.0209
OC[C@@H]1O[C@@H](OC[C@H]2O[C@@H](OC/C=C/c3ccccc3)[C@H](O)[C@@H](O)[C@@H]2O)[C@H](O)[C@H]1O [Rosarin],0.0801,0.118
C[C@@H]1O[C@@H](OC[C@H]2O[C@@H](OCCc3ccc(O)c(O)c3)[C@H](O)[C@@H](O[C@@H]3O[C@@H](C)[C@H](O)[C@@H](O)[C@H]3O)[C@@H]2OC(=O)/C=C/c2ccc(O)c(O)c2)[C@H](O)[C@H](O)[C@H]1O [Poliumoside],0.019,0.0718
COc1cc(O)c(CC=C(C)C)c(O)c1C(=O)/C=C/c1ccc(O)cc1 [Xanthohumol],0.0812,0.0483
CC(CC(=O)C[C@@H](C)[C@H]1CC(=O)[C@@]2(C)C3=C(C(=O)[C@@H](O)[C@]12C)[C@@]1(C)CC[C@H](O)C(C)(C)[C@@H]1C[C@@H]3O)C(=O)O (some centres not stated) [Ganoderic Acid G],0.055,0.106
Oc1cc(O)c2c(c1)O[C@H](c1ccc(O)c(O)c1)[C@H](O)[C@H]2c1c(O)cc(O)c2c1O[C@H](c1ccc(O)c(O)c1)[C@H](O)C2 [Procyanidin B2],0.092,-0.122
C=C1CC[C@H]2C(=C)CC[C@H]3C(=C)C(=O)O[C@@H]3[C@@H]12 [Dehydrocostus Lactone],-0.02,0.03
C=C1CCC[C@]2(C)C[C@@H]3OC(=O)C(C)=C3C[C@@H]12 [Atractylenolide Ii],-0.0767,0.118
O=C[C@H](O)[C@@H](O)[C@H](O)[C@H](O)CO[C@H]1O[C@H](CO[C@H]2O[C@H](CO)[C@H](O)[C@H](O)[C@H]2O)[C@H](O)[C@H](O)[C@H]1O [Manninotriose],0.0359,0.0215
C=C(CC[C@@H](C(=O)O)[C@H]1[C@H](O)C[C@@]2(C)C3=C(CC[C@]12C)[C@@]1(C)CC[C@H](OC(C)=O)C(C)(C)[C@@H]1CC3)C(C)C [Pachymic Acid],-0.118,0.0591
Cc1ccc(C(C)C)cc1O [Carvacrol],-0.132,-0.173
C=C1C[C@@]23CC[C@H]4[C@@](C)(CCC[C@@]4(C)C(=O)O[C@@H]4O[C@H](CO)[C@@H](O)[C@H](O)[C@H]4O)[C@@H]2CC[C@]1(O[C@@H]1O[C@H](CO)[C@@H](O)[C@H](O)[C@H]1O)C3 [Rubusoside],0.0726,0.0779
O=c1c2ccccc2nc2n1CCc1c-2[nH]c2ccccc12 [Rutecarpine],-0.038,-0.0255
Cc1nc(C)c(C)nc1C [Ligustrazine hydrochloride],0.0819,0.079
C=C[C@H]1[C@H](O[C@@H]2O[C@H](CO)[C@@H](O)[C@H](O)[C@H]2O)OC=C(C(=O)OC)[C@H]1CC(=O)O [Secoxyloganin],0.0169,-0.19
COc1ccc(-c2oc3c(CC=C(C)C)c(O[C@@H]4O[C@H](CO)[C@@H](O)[C@H](O)[C@H]4O)cc(O)c3c(=O)c2O[C@@H]2O[C@@H](C)[C@H](O)[C@@H](O)[C@H]2O[C@@H]2OC[C@@H](O)[C@H](O)[C@H]2O)cc1 [Epimedin B],-0.0634,-0.0516
COc1cc(C(=O)OCCCCNC(=N)N)cc(OC)c1O [Leonurine],-0.042,0.0155
O=C1OC2(c3ccccc3Oc3ccccc32)c2ccccc21 [Fluoran],0.0054,0.0374
O=C1c2ccccc2C(=O)c2c(O)c(O)cc(O)c21 [Purpurin],-0.0313,0.0725
O=C1C[C@@H](c2ccc(O[C@@H]3O[C@H](CO)[C@@H](O)[C@H](O)[C@H]3O)cc2)Oc2cc(O)ccc21 [Liquiritin],-0.084,-0.0906
CC1(C)OC(=O)C=C[C@]2(C)[C@H]3CC[C@@]4(C)[C@H](c5ccoc5)OC(=O)[C@H]5O[C@]54[C@]3(C)C(=O)C[C@@H]12 [Obacunone],-0.0357,0.0481
CC(=O)OC1CC23CC(C)(O)C(CCC2C(C)(O)C2C4OC4C(C)(C)C12O)C3O (configuration not stated) [Rhodojaponin Ii],-0.0128,-0.000636
COc1cc(C=O)ccc1O [Vanillin],-0.132,-0.154

SMILES,NHEJ repair efficiency (log10) [1],HR repair efficiency (log10) [2]
O=C(O)c1cc(O)c2c(c1)C(C1c3cc(CO)cc(O)c3C(=O)c3c(OC4OC(CO)C(O)C(O)C4O)cccc31)c1cccc(OC3OC(CO)C(O)C(O)C3O)c1C2=O (configuration not stated) [Sennoside D],0.274,-0.297
COc1ccc(-c2oc3c(CC=C(C)C)c(O[C@@H]4O[C@H](CO)[C@@H](O)[C@H](O)[C@H]4O)cc(O)c3c(=O)c2O[C@@H]2O[C@@H](C)[C@H](O)[C@@H](O)[C@H]2O)cc1 [Icarrin],-0.0369,0.0409
OCC1=C[C@@H](O)[C@]2(O[C@@H]3O[C@H](CO)[C@@H](O)[C@H](O)[C@H]3O)C=CO[C@@H](O[C@@H]3O[C@H](CO)[C@@H](O)[C@H](O)[C@H]3O)[C@H]12 [Melittoside],-0.134,0.096
O=C(O)/C=C/c1ccc(O)cc1 [P-Coumaric Acid],0.1,0.212
COc1cc(-c2oc3cc(O)cc(O)c3c(=O)c2O[C@@H]2O[C@H](CO)[C@@H](O)[C@H](O)[C@H]2O)ccc1O [Isorhamnetin-3-O-Glucoside],-0.0722,-0.00603
O=C(/C=C/c1ccc(O)c2oc(-c3ccc(O)c(O)c3)cc12)O[C@H](Cc1ccc(O)c(O)c1)C(=O)O [Salvianolic Acid C],-0.0345,-0.0113
C[C@H]1[C@H](C)CC[C@]2(C(=O)O)CC[C@]3(C)C(=CC[C@@H]4[C@@]5(C)C[C@@H](O)[C@H](O)[C@@](C)(CO)[C@@H]5[C@H](O)C[C@]43C)[C@H]12 [Madecassic acid],0.0926,0.143
C=C1CC[C@@H]2[C@](C)(CO)[C@H](O)CC[C@@]2(C)[C@@H]1C/C=C1/C(=O)OC[C@H]1O [Andrographolide],0.0511,0.266
COc1cc2ccc(=O)oc2c(OC)c1O [Isofraxidin],-0.0516,-0.153
COc1ccccc1 [Anisole],0.105,0.043
CC(C)=CCC[C@](C)(O[C@@H]1O[C@H](CO)[C@@H](O)[C@H](O)[C@H]1O)[C@H]1CC[C@]2(C)[C@@H]1[C@H](O)C[C@@H]1[C@@]3(C)CC[C@H](O)C(C)(C)[C@@H]3[C@@H](O[C@@H]3O[C@H](CO)[C@@H](O)[C@H](O)[C@H]3O[C@@H]3OC[C@@H](O)[C@H](O)[C@H]3O)C[C@]12C [Notoginsenoside R1],-0.0455,0.0156
CC1(C)[C@@H](O[C@H]2O[C@H](C(=O)O)[C@@H](O)[C@H](O)[C@H]2O[C@@H]2O[C@H](C(=O)O)[C@@H](O)[C@H](O)[C@H]2O)CC[C@]2(C)[C@H]3C(=O)C=C4[C@@H]5C[C@@](C)(C(=O)O)CC[C@]5(C)CC[C@@]4(C)[C@]3(C)CC[C@@H]12 [Monoammonium glycyrrhizinate],-0.145,-0.0779
COC(=O)c1ccccc1O[C@@H]1O[C@H](CO[C@@H]2OC[C@@H](O)[C@H](O)[C@H]2O)[C@@H](O)[C@H](O)[C@H]1O [Gaultherin],-0.0565,-0.122
O=C(O)CC(O)C(=O)O (configuration not stated) [Malic Acid],-0.069,-0.141
O=C1Nc2ccccc2/C1=C1/Nc2ccccc2C1=O [Indirubin],-0.0691,-0.00679
"OC[C@H]1O[C@@H](Oc2c(O)cc(O)cc2/C=C/c2ccc(O)cc2)[C@H](O)[C@@H](O)[C@@H]1O [2,3,5,4'-Tetrahydroxy Stilbene 2-Ο-Β-D-Glucoside]",0.157,-0.0324
COc1cc(C[C@H](C)[C@H](C)Cc2ccc3c(c2)OCO3)ccc1O [Anwuligan],0.0149,0.0747
COc1c2ccoc2c(OC[C@@H](O)C(C)(C)O)c2oc(=O)ccc12 [Byakangelicin],0.0236,-0.0476
COc1ccc([C@@H]2CC(=O)c3c(O)cc(O[C@@H]4O[C@H](CO[C@@H]5O[C@@H](C)[C@H](O)[C@@H](O)[C@H]5O)[C@@H](O)[C@H](O)[C@H]4O)cc3O2)cc1O [Hesperidin],0.196,0.258
COC(=O)C1=CO[C@@H](O)[C@@H]2C(CO)=CC[C@H]12 [Genipin],-0.0273,0.00524
C[N+](C)(C)[C@H](Cc1c[nH]c2ccccc12)C(=O)[O-] [Hypaphorine],0.0288,-0.124
O=c1c(O)c(-c2cc(O)c(O)c(O)c2)oc2cc(O)cc(O)c12 [Myricetin],0.0547,0.02
C/C(=C\C(=O)CC(C)C(=O)O)[C@H]1CC(=O)[C@@]2(C)C3=C(C(=O)C[C@]12C)[C@@]1(C)CC[C@H](O)C(C)(C)[C@@H]1C[C@@H]3O (some centres not stated) [Ganoderenic Acid B],0.000561,0.021
Nc1ncnc2c1ncn2[C@@H]1O[C@H](CO)[C@@H](O)[C@H]1O [Adenosine],-0.0785,-0.0239
CC1(C)CC[C@]2(C(=O)O[C@@H]3O[C@H](CO)[C@@H](O)[C@H](O)[C@H]3O)CC[C@]3(C)C(=CC[C@@H]4[C@@]5(C)CC[C@H](O[C@@H]6O[C@H](C(=O)O)[C@@H](O)[C@H](O)[C@H]6O[C@@H]6O[C@H](CO)[C@@H](O)[C@H](O)[C@H]6O)C(C)(C)[C@@H]5CC[C@]43C)[C@@H]2C1 [Ginsenoside Ro],0.13,0.3
